GRP78 ERSR act: qHTS for Inducers of the Endoplasmic Reticulum Stress Response (ERSR) in Human Glioma: qHTS; U87-MG GRP78 promoter luciferase reporter, 16 h; Potency, µM, for the others: at the highest dose activation, most hits filed as activators; 0.02% of 420,000 active; AID 602332, 2012; also: potency is read from the fitted curve at half-maximal effect; series mostly up to about 76 µM; % of control where 0% means no effect; nearly all actives have a fitted effect of over 35% in size
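ERSR induction read as luciferase luminescence (Bright-Glo, 10 min at room temperature) in stably transfected human U87-MG glioma cells exposed to compounds for 16 h, using GRP78 as sensor.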
Vif-A3F inh: qHTS for Inhibitors of Vif-A3F Interactions: qHTS; 0.2% of 390,000 active; Potency, µM (highest dose often 46.1 µM), for inactives: top-dose activity, negative = active; AID 602313, 2012; HeLa A3F-eYFP + Vif (tagged APOBEC3F with the HIV-1 protein that degrades it), YFP fluorescence increase; also: potency is read from the fitted curve at half-maximal effect; % of control where 0% means no effect; nearly all actives have a fitted effect of over 65% in size
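HeLa cells stably expressing Vif plus C-terminally eYFP-tagged A3F were seeded, incubated overnight at 37 deg C, dosed with compound, incubated overnight again at 37 deg C. Yellow fluorescence (Ex 488/Em 500-530) reported blocked Vif-mediated A3F-eYFP degradation.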
TRPML1 agonist: qHTS for Agonists of the Human Mucolipin Transient Receptor Potential 1 (TRPML1) | Mucolipin-1 (Homo sapiens), Q9GZU1 | TRPML1-expressing cells, Ca2+ dye fluorescence, FDSS | activation, % (concentration not given with the values) | 0.12% of 410,000 active; in the data active = activation above about 50%; inconclusive = mostly about 30% to 49%; also: 0% is about no effect
Target sequence (Q9GZU1 whole entry, looked up): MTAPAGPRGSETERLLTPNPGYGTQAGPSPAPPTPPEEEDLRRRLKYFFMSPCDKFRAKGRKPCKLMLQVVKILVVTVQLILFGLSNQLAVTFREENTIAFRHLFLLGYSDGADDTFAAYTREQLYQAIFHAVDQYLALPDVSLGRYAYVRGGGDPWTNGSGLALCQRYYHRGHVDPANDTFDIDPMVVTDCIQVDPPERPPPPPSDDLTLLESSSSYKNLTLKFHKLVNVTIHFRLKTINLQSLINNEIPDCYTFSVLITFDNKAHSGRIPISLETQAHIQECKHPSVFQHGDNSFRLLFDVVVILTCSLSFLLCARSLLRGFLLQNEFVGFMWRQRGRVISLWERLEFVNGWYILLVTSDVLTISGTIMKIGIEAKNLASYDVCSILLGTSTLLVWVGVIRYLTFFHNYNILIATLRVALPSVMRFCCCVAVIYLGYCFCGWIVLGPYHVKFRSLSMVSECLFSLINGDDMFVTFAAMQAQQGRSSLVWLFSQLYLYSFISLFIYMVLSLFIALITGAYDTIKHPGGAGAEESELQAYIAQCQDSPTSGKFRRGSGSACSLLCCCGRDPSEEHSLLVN
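Cells: TRPML1-DL, 1X Tet inducer, ~16 h at 37 degrees C/5% CO2. Dye: ABD Ca8 no-wash + quencher, 45-90 min RT. Read: 10 s baseline, compound add, 110 s agonist phase; 54-4 EC80 (4uM final), 110 s antagonist phase.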
12-LOX inh: Primary qHTS assay for inhibitors of human arachidonate 12S-lipoxygenase (ALOX12): Round 2; purified 12hLO, xylenol orange hydroperoxide absorbance; Potency, µM (titrated, usually from 108 µM), without a hit: at the top dose activity change, negative = inhibition, hits mostly inhibitors; 1.1% of 580,000 active; AID 1671190, 2021; Polyunsaturated fatty acid lipoxygenase ALOX12 (Homo sapiens), P18054; also: potency is read from the fitted curve at half-maximal effect; % is scaled to controls: 0 for no effect and ±100 for the full control effect
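Hydroperoxide product was detected by ferrous iron/xylenol orange as the 573 to 405 nm absorbance ratio. Arachidonic acid at 40 uM (final) was turned over for 30 min at room temperature by 150 nM human 12hLO, pH 7.0 Hepes buffer, after 15 min compound preincubation.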
TRPML1 inh: qHTS for Inhibitors of the Human Mucolipin Transient Receptor Potential 1 (TRPML1); 0.02% of 390,000 active; activity change, negative = inhibition, % (concentration not given with the values); Mucolipin-1 (Homo sapiens), Q9GZU1; TRPML1-inducible cells, Ca2+ dye fluorescence, FDSS; hits give low values; inhibition of EC80 agonist-evoked calcium signal; AID 624415, 2012; in the data active = activity change below about -50%; inconclusive = between about -30% and that limit;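 also: stimulus is agonist 54-4 at its EC80 concentration; % is scaled to controls: 0 for no effect and ±100 for the full control effect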
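Calcium fluorescence in TRPML1-DL cells induced overnight with Tet: a 110 s read after compound pin addition, then a 110 s antagonist read after challenge with 54-4 at 4 uM final (EC80).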
Vif-A3G inh: qHTS for Inhibitors of Vif-A3G Interactions: qHTS; Potency, µM (doses to about 46.1 µM), without a hit: at the top dose activity, negative = active, actives largely listed as inhibitors; HeLa A3G-eYFP + Vif (tagged APOBEC3G with the HIV-1 protein that degrades it), YFP fluorescence, overnight; AID 602310, 2012; DNA dC->dU-editing enzyme APOBEC-3G (Homo sapiens), Q9HC16; 0.076% of 410,000 active; also: potency is read from the fitted curve at half-maximal effect; % is scaled to controls: 0 for no effect and ±100 for the full control effect; nearly all actives have a fitted effect of over 60% in size
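Read-out is eYFP fluorescence (Ex 488/Em 500-530) from Vif-expressing HeLa A3G-eYFP cells; more signal means A3G escaped Vif-mediated degradation. Cells plated overnight, compound pinned in, incubated overnight at 37 deg C.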
An asterisk follows results filed as active; ? = inconclusive; / = no result shown; ! = not confirmed by another sample; [ ] = another dose, or the depositor's remark. Only some compounds are listed: those with a hit (about 1.3% of all), similar ones and a draw of the others. Unless noted, calls follow the shape of the dose curve; as a rule, active = well fitted curve in the direction sought with a large enough effect; inconclusive = small, poorly fitted or top-dose-only effect, or another doubt; inactive = no such curve, though single readings can be large; an effect the other way counts as inactive or inconclusive.

SMILES	GRP78 ERSR act	Vif-A3F inh	TRPML1 agonist	12-LOX inh	TRPML1 inh	Vif-A3G inh
COc1ccc(OC)c(C(C)NC(=O)CCc2ncc(-c3ccc(F)cc3)o2)c1 (stereo not drawn)	/	/	/	27%	/	/
CCCCC[C@@H]1C=C(C(=O)O)[C@H](c2ccc(F)cc2)N1S(=O)(=O)c1ccc(C)cc1	3%	-2%	0	45µM*	-8	0%
Cc1ccc(-n2c(COc3cccc(C)c3)n[nH]c2=S)cc1	-4%	2%	2	?	-29	2%
Cc1cc(C(=O)OCC(=O)c2cc(C)n(C)c2C)c2ccccc2n1	/	/	/	19%	/	/
CC(=O)OC(C)c1ccccc1 (stereo not drawn)	/	/	/	-1%[176 µM]	/	/
COc1ccc(N=Cc2oc3ccc4ccccc4c3c2O)cc1	-2%	7.9µM*	18	-26%	-6	8.9µM*
COCCNc1ncnc2c1cnn2-c1ccc(Cl)cc1	-6%	3%	0	14µM*	-15	-8%
CCOC(=O)C1=C(C)NC(=O)CC1c1ccccc1 (stereo not drawn)	-4%	-4%	-1	-1%	0	0%
O=C(O)CC(Sc1n[nH]c(=S)s1)C(=O)O (stereo not drawn)	-7%	-13%	3	2µM*	14	-2%
O=C(CSc1nc2ccccc2[nH]1)N1N=C(c2cccs2)CC1c1ccco1 (stereo not drawn)	/	/	/	-19%	/	/
O=C(O)CN1C(=O)/C(=C\c2cc(Br)ccc2OCc2ccc(F)cc2)SC1=S	-1%	1%	2	2.5µM*	-10	0%
N#Cc1cn(CC(=O)Nc2ccc(F)c(Cl)c2)c2ccccc12	/	/	/	11%	/	/
CCCNC(=O)N[C@@H]1CCC[C@@H](C(=O)NCCOC)CC(=O)N(C)C1	/	/	/	25µM*	/	/
Cc1ccc(F)c(S(=O)(=O)NCc2cccc3c2OCCO3)c1	/	/	/	1%	/	/
O=C(O)COc1ccc(-c2nccc3c2C(=O)N(Cc2cccc(C(F)(F)F)c2)CC(CNC(=O)C2CCOCC2)O3)cc1 (stereo not drawn)	/	/	/	-18%	/	/
O=C(O)Cc1sc(Nc2ccccc2)nc1-c1ccccc1	4%	2%	-1	0%	-10	-6%
O=C(COc1cccc(-n2cnnn2)c1)Nc1ccccc1Sc1ccccc1	/	/	/	0%	/	/
Oc1ccc(Br)cc1/C=N/n1c(COc2ccccc2)n[nH]c1=S	0%	3%	4	8.9µM*	17	-4%
CCOC(=O)NC1(NCC(C)C)Oc2ccccc2O1	?	-18%	0	?	15	-6%
CCOc1ccc(NC(=O)Cc2cc(Cl)c3c(c2)OCCCO3)cc1S(=O)(=O)N(C)C	/	/	/	15%	/	/
CN(C)c1ccc(N=Nc2ccc(S(N)(=O)=O)cc2)cc1	2%	?	-1	-26%	5	0%
Cc1cc(NC(=O)CN2CCN(C(=O)c3cccc(Cl)c3Cl)CC2)no1	/	/	/	23%	/	/
CCCn1nc(C(=O)Nc2ccc(S(=O)(=O)NC(C)C)cc2)c2ccccc2c1=O	/	/	/	-2%	/	/
CCNC(=O)COC(=O)c1cc(-c2ccco2)nc2ccccc12	-3%	-3%	2	7.1µM*	-1	-6%
Cc1[nH]c(C)c(C(=O)/C=C/c2ccc([N+](=O)[O-])cc2)c1C	-6%	-24%	0	32µM*	-3	-13%
SMILES	GRP78 ERSR act	Vif-A3F inh	TRPML1 agonist	12-LOX inh	TRPML1 inh	Vif-A3G inh
COc1ccc(Cl)cc1NC(=O)CSc1nc2c(oc3ccccc32)c(=O)n1Cc1ccco1	-1%	5%	0	-1%	-1	8%
Cc1ccc(S(=O)(=O)NC(=O)NN2CC3CCCC3C2)cc1 (stereo not drawn)	3%	16%	-1	3.1µM*!	33	1%
CCc1ccc(CCC(=O)NNc2cccc(Cl)c2)cc1	/	/	/	16µM*	/	/
N=c1n(CC(=O)c2ccc([N+](=O)[O-])cc2)c2ccccc2n1Cc1ccccc1	-3%	13µM*	0	?	5	?
CCOC(=O)c1c(C)[nH]c(C(=O)C(C)Sc2ccc(Cl)cc2)c1C (stereo not drawn)	-2%	-1%	1	12%	44	0%
CCCN(Cc1cc2ccc(C)cc2[nH]c1=O)S(=O)(=O)c1ccc(Cl)cc1	/	/	/	3%	/	/
COc1ccccc1N1CCN(C(=O)c2ccccc2NC(=O)Cn2c(C)cc(C)c(C#N)c2=O)CC1	/	/	/	-13%	/	/
CCn1ncc2c(C(=O)Nc3cc(OC)cc(OC)c3)cc(-c3cccs3)nc21	/	/	/	-3%	/	/
CN(C)CCCSc1nc(N2CCOCC2)c2c(c1C#N)CCCC2	/	/	/	0.5µM*	/	/
N#CC(C#N)=C1NC(N)=C(C#N)C(c2ccccc2)=C1C#N	/	/	/	6.3µM*	/	/
CC1CCC(Nc2ccc3cc(S(=O)(=O)N4CCCC4)ccc3n2)CC1 (stereo not drawn)	/	/	/	8.9µM*	/	/
CCC(CO)Oc1cc(NC(=O)c2cccc(OC)c2)c2ncn(C(C)C)c2c1 (stereo not drawn)	-7%	5%	0	-19%	0	-3%
Cn1c2ccccc2c2cc(/C=N/NC(=O)c3cc(O)ccc3O)ccc21	7%	-4%	0	35µM*	-10	-8%
Cc1ccc(S(=O)(=O)Nc2cc(Cl)c(O)c3ncccc23)cc1	-8%	?	0	4.5µM*	-9	?
COC(=O)c1ccc(CSc2ccc3nnc(-c4cccc(F)c4)n3n2)o1	-4%	-7%	3	28µM*	1	0%
Cc1cccc(N2CCN(C(=O)c3ccc4c(c3)NC(=O)C(CSCc3cccc(F)c3)N4)CC2C)c1 (stereo not drawn)	-5%	?	0	22µM*	-6	?
COc1ccccc1CNc1nc(NCc2ccc(C(C)C)cc2)c2sccc2n1	-10%	/	-1	?	24	-17%
O=C(NCCN1CCOCC1)c1nn(-c2ccccc2)c(=O)c2ccccc12	/	/	/	3%	/	/
COC(=O)c1ccc(C2/C(=C(\O)c3cccc(OC)c3)C(=O)C(=O)N2c2ccccn2)cc1 (stereo not drawn)	/	/	/	1.1µM*	/	/
CCN(CC)c1ccc2cc(S(=O)(=O)c3ccc(Cl)cc3)c(=O)oc2c1	-5%	?	17	3%	-4	?
CCOCCn1c(-n2nc(C)cc2C)nc2c1c(=O)n(C)c(=O)n2C	/	/	/	7%	/	/
CC1=NN(c2ccc(C)cc2)C(=O)/C1=C/c1ccc(-c2cc([N+](=O)[O-])ccc2O)o1	-1%	-1%	/	20µM*	/	-4%
Cc1ccc(/C=N/NC(=O)c2cc(C)oc2C)cc1	-3%	14%	0	101%	15	7.9µM*
N#Cc1nc(-c2cccc3ccccc23)oc1N1CCN(Cc2ccccc2)CC1	/	/	/	-28%	/	/
